EphB4 antag: EphB4-ephrin-B2 interaction antagonism; inhibition, % at 7 µM; EphB4 LBD / TNYL-RAW-Alexa532 peptide, fluorescence polarization; hit rate 0.15% among 97,000; AID 720;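 active means inhibition above the screen-wide mean inhibition plus 3 SD, cut at about 15% in these data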;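 further: 0% = DMSO wells and 100% = excess unlabeled TNYL-RAW peptide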
DAT uptake mod: changed human dopamine transporter uptake under cocaine IC80; Q01959; LLC-PK1 hDAT cells, [14C]-dopamine uptake with cocaine IC80; actives deviate in either direction; B-score at 10 µM; hit rate 1.3% among 110,000; AID 449768;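 active means Z score or B-score, a plate-position-corrected score, falls beyond the plate's 99.7% confidence bounds, in either direction; inactive means both scores lie inside the 99.7% bounds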;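 further: scored against the spread of the other compound wells on the same plate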
D1 mod: D1 dopamine receptor (human) allosteric modulation; P21728; HEK293 D1, CRE-luciferase, dopamine EC30 potentiation; actives deviate in either direction; B-score at 10 µM; hit rate 5.9% among 58,000;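 active means luminescence count or its row- and column-corrected plate score outside the 99.7% band of the plate's sample wells, on either side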
Target sequence (P21728 whole entry, looked up): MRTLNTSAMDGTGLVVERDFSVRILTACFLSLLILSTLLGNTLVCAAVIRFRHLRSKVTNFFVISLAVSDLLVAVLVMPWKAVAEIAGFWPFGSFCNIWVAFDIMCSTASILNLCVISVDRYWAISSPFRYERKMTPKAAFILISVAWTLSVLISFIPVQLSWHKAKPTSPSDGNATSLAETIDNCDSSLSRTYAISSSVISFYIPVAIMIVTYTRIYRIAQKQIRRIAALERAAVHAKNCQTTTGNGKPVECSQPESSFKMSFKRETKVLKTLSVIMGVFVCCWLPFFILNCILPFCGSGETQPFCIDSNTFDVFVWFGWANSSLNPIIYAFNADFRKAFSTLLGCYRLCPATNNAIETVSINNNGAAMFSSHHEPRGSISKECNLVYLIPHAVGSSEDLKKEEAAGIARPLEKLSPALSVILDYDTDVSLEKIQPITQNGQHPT
D1 mod confirm: confirmation of human D1 dopamine receptor allosteric modulators; luminescence at 10 µM; AID 642; shares compounds with D1 mod; HEK293 D1 CRE-luciferase, dopamine EC30 potentiation; stronger effect = higher value; hit rate 88% among 2,200;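 active means luminescence in either of two replicates above the same-plate mean plus 3 SD of the low-dose dopamine control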
D1 no dopamine: secondary test of D1 modulators: activity without dopamine; luminescence at 10 µM; hit rate 0.8% among 1,900; HEK293 D1 CRE-luciferase, luminescence, no dopamine; stronger effect = higher value; shares compounds with D1 mod; in the data active means luminescence above about 3900
Isoprot counter: isoproterenol response counter-screen activity for D1 modulators. shares compounds with D1 mod. hit rate 63% among 2,200. HEK293 D1 CRE-luciferase, isoproterenol EC30 counter-screen. calls only at 10 µM;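 active means luminescence in either replicate above plate mean of wells with a partly effective reference agonist dose plus 3 SD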;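 further: isoproterenol raises cAMP through native beta-adrenoceptor Gs so signal bypasses D1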
An asterisk follows results filed as active. The sample as a whole holds a higher share of hits than the screen did.

For COc1ccc(C2=Nn3c(nnc3-c3ccccc3)SC2)cc1OC the results were EphB4 antag -1.1, DAT uptake mod 0.00667, D1 mod 29*, D1 mod confirm 21404* and Isoprot counter active.
`O=c1[nH]c(C2CCCN(S(=O)(=O)c3ccccc3)C2)nc2c1nnn2Cc1ccccc1` (stereo unspecified) gave EphB4 antag 2.3, DAT uptake mod -0.448, D1 mod 4.22*, D1 mod confirm 10532* and Isoprot counter active.
Screening CC1Cc2ccccc2N1C(=O)Cn1cc([N+](=O)[O-])cn1 (stereo unspecified) returned EphB4 antag -2.8 and DAT uptake mod -0.156.
`CCOC(=O)Nc1ccc2c(c1)N(C(=O)CCN1CCOCC1)c1ccccc1S2` gave EphB4 antag 0.3, DAT uptake mod 0.779, D1 mod 4.82*, D1 mod confirm 10492*, D1 no dopamine 1592 and Isoprot counter active.
`COc1ccc(CCNS(=O)(=O)c2cccc(C)c2)cc1OC` gave EphB4 antag 2.2 and DAT uptake mod 1.2.
O=C(OC(C(=O)NC1CCCC1)c1ccncc1)C1=Cc2ccccc2OC1 (stereo unspecified) was read as EphB4 antag 5.3 and DAT uptake mod -0.172.
Screening CC(C)CCn1c(SCC(=O)c2ccccc2)nc2c1c(=O)[nH]c(=O)n2C returned EphB4 antag 7.5, DAT uptake mod 0.56 and D1 mod 1.39.
For Cn1c(N2CCCC2)nc2c1c(=O)n(Cc1cccc(F)c1)c(=O)n2C the results were EphB4 antag 2.1, DAT uptake mod 1.22, D1 mod 4.48*, D1 mod confirm 11200*, D1 no dopamine 1392 and Isoprot counter active.
For Cc1ccc(C(=O)NCc2ccco2)cc1S(=O)(=O)Nc1cccc(Cl)c1 the results were EphB4 antag -2.6 and DAT uptake mod -0.065.
Screening O=c1[nH]c(SCCOc2ccccc2)nc2ccccc12 returned EphB4 antag 1.9, DAT uptake mod -0.775, D1 mod 5.28*, D1 mod confirm 7564* and Isoprot counter active.
Screening Cc1nnc(-c2ccccc2)nc1N1CCOCC1 returned EphB4 antag -5.0 and DAT uptake mod -0.954.
CCc1nn(-c2ccccc2)c2c1-c1cc(OC)c(OC)cc1C1(N2)C(=O)Nc2ccccc21 (stereo unspecified) was read as EphB4 antag -0.1.
`CCC(=O)N1CCc2cc(S(=O)(=O)N3CCc4ccccc4C3)ccc21` gave EphB4 antag -1.6, DAT uptake mod -1.69 and D1 mod 0.632.
For COc1ccc2oc(=O)c(C(=O)N3CCN(c4ccccc4C)CC3)cc2c1 the results were EphB4 antag -6.2, DAT uptake mod 1.64 and D1 mod -0.482.
CC1CCc2cc(F)ccc2N1C(=O)c1ccc2c(c1)OCO2 (stereo unspecified) was read as EphB4 antag -1.2, DAT uptake mod -0.617 and D1 mod -0.289.
CN(/C(=N\S(=O)(=O)c1ccccc1)C(F)(F)F)c1ccccc1 was read as EphB4 antag 7.8 and DAT uptake mod -0.0859.
Screening Cn1c(NC(=O)COc2ccccc2)cc(=O)n(C)c1=O returned EphB4 antag -8.4 and DAT uptake mod -0.161.
`CCc1nnc(NC(=O)c2nc3nc(C)cc(C)n3n2)s1` gave EphB4 antag 1.3.
`O=C(O)CCSCC(=O)Nc1c(C(=O)C2CC2)oc2ccccc12` gave EphB4 antag 5.3, DAT uptake mod 0.0942, D1 mod 8.32*, D1 mod confirm 14596* and Isoprot counter active.
O=C1N=C(c2ccccc2)C(c2ccccc2)N1 (stereo unspecified) was read as EphB4 antag 10.2, DAT uptake mod -0.344, D1 mod 8.76*, D1 mod confirm 22264*, D1 no dopamine 20356* and Isoprot counter active.
Oc1ccc(-c2nc3ncccn3c2Nc2ccc3c(c2)OCO3)cc1 was read as EphB4 antag 5.2, DAT uptake mod -0.288 and D1 mod -0.592.
For CC(Cc1cccs1)NC(=O)Nc1ccc(Cl)c(Cl)c1 (stereo unspecified) the results were EphB4 antag 0.3.
Screening O=c1cc(NC2CCCCC2)c2ccccc2o1 returned EphB4 antag 2.7 and DAT uptake mod -0.0617.
CCc1nc(NCCCn2ccnc2)c2oc3ccccc3c2n1 was read as EphB4 antag -5.7, DAT uptake mod 0.804, D1 mod 5.53*, D1 mod confirm 13664* and Isoprot counter active.

Screens from PubChem.
